Shown are actives, neighbours in structure and some others; about 3.7% of the full set was active somewhere.
TMEM16A act – mouse TMEM16A channel activation, primary screen; hit rate 0.3% among 340,000; HEK293 TMEM16A/YFP-H148Q/I152L, iodide quench fluorescence; hits give low values; B-score at 10 µM;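 active = fluorescence-ratio B-score plate-corrected deviation score at least 3 library SD below zero, with starting fluorescence score within 5 deviations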;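 also: channel opened by trigger with iodide after compound preincubation; score built on the fluorescence ratio of max minus min over baseline; more negative score means more quench and so TMEM16A activation or potentiation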
Kir21 block – inhibitors of mouse Kir2.1 inward-rectifier potassium channel; AID 1672; HEK293-Kir2.1, FluxOR thallium flux fluorescence; hits give low values; P35561; hit rate 0.85% among 310,000; B-score at 10 µM;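 active = fluorescence ratio B-score at or below minus 3 SD of library scores, with starting-brightness B-score within 2 SD, cut at about -4.2 in these data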;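 also: channel flux triggered by added potassium and thallium sulfate stimulus; B-score of peak minus minimum fluorescence over baseline after thallium stimulus; more negative B-score means stronger Kir2.1 block with less thallium influx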
GPR7 antagonist – antagonists of human GPR7 (neuropeptides B/W receptor 1) | P48145 | GPR7-expressing cells, fluorescence antagonist assay | inhibition, % at 4.4 µM | hit rate 1.1% among 290,000; in the data active = inhibition above about 16%, passing the limit was not always enough;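 also: cells stimulated with the agonist NPW; 0% = agonist with vehicle and 100% = vehicle without agonist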
Target sequence (P48145 whole entry, looked up): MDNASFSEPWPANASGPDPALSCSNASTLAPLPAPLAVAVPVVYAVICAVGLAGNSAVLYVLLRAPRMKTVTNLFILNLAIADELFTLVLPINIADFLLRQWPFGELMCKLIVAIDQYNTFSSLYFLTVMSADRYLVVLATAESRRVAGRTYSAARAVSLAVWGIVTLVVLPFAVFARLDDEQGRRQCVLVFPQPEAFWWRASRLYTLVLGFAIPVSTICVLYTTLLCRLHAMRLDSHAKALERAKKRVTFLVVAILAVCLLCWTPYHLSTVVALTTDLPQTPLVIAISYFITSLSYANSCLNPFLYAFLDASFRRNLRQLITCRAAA
ANO1 block – blocks the mouse calcium-activated chloride channel TMEM16A; normalized B-score (activity score, 25-100; higher = stronger inhibition) at 10 µM; HEK293 TMEM16A/YFP iodide influx fluorescence, ionomycin; Q8BHY3; hit rate 1.2% among 310,000;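 active = ratio plate-corrected score three or more library SD toward inhibition, starting fluorescence score within five deviations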;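 also: score derived from kinetic fluorescence span divided by baseline fluorescence per well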
CHT PAM – allosteric activators of human choline transporter CHT | Q9GZV3 | B-score at 10 µM | hit rate 0.49% among 310,000 | CHT-expressing cells, membrane potential dye, choline EC20; hits give high values; LV-AA mutant CHT in HEK293 cells;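 active = initial fluorescence not abnormally high and integrated response B-score, plate-corrected, over 3 SD above library mean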
CHT block – inhibitors of human choline transporter CHT | B-score at 10 µM | AID 488975 | CHT-expressing cells, membrane potential dye, choline response; hits give low values | Q9GZV3 | hit rate 0.86% among 310,000;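 active = B-score over 3 SD under the library average, and starting fluorescence ratio not unusually high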;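 also: choline stimulus applied at its EC90 after an EC20 pre-addition; B-score computed on integrated fluorescence ratio after choline addition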
GPR7 antag conf – confirmation of human GPR7 antagonists | GPR7-expressing cells, calcium fluorescence antagonist mode | hit rate 52% among 2,400 | inhibition, % at 4.4 µM | shares compounds with GPR7 antagonist | AID 1952; in the data active = inhibition above about 24%;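 also: stimulated with the GPR7 agonist NPW; 0% = agonist plus vehicle and 100% = vehicle alone without agonist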
MCHR1 antagonist – MCHR1 (human) antagonism in GPR7 counter-screen; hit rate 62% among 2,400; MCHR1-expressing cells, fluorescence antagonist assay; shares compounds with GPR7 antagonist; inhibition, % at 4.4 µM; AID 2148; in the data active = inhibition above about 22%;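 also: 0% = vehicle with agonist and 100% = vehicle without agonist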
* marks the source's active call; other numbers are inactive results; i = inactive; nt = not tested or not shown.

SMILES | TMEM16A act | Kir21 block | GPR7 antagonist | ANO1 block | CHT PAM | CHT block | GPR7 antag conf | MCHR1 antagonist
O=C(Nc1ccc(-n2nncc2-c2ccco2)cc1)c1cccc(F)c1 | i | -0.02 | 39* | i | i | i | 62* | 49*
Cc1oc(-c2cccc(Cl)c2)nc1CN1CCC(C(=O)NCCCN2CC(C)CC(C)C2)CC1 (stereo not given) | i | -0.51 | 5 | i | i | i | nt | nt
C=C(C)CSc1nnc(-c2cccc(S(=O)(=O)N(C)C)c2)n1-c1cc(OC)ccc1OC | i | 0.17 | 32* | i | i | i | 35* | 9
CN(C)CCNc1nc2sc3c(c2c(=O)n1Cc1ccccc1)CCCCC3 | i | 0.35 | 40* | nt | nt | nt | 35* | 58*
CC1CC(C)CN(CCCNC(=O)CN2C(=O)CSc3ccc(S(=O)(=O)N4CCCCC4)cc32)C1 (stereo not given) | i | -0.76 | -2 | i | i | i | nt | nt
O=C(CSc1nnc(CNc2ccc(Cl)cc2)n1Cc1ccccc1)NCc1ccco1 | i | -0.79 | 25* | i | i | i | 26* | 37*
CCN(CC)CCCNC(=O)C1c2ccccc2Oc2ccccc21 | i | -2.2 | -3 | i | i | i | nt | nt
Fc1cccc(NCCc2c[nH]c3ccccc23)n1 | i | 0.99 | 18 | i | i | i | nt | nt
CCOc1ccc(Br)cc1S(=O)(=O)NCc1ccncc1 | i | -1.1 | -7 | i | i | i | nt | nt
Cc1cc(-c2ccc(C(C)C)c(S(=O)(=O)N3CCN(c4ccccc4)CC3)c2)on1 | i | 0 | 27* | i | i | i | 30* | 40*
S=c1[nH]c2ccc(Cl)cc2[nH]1 | i | 1.2 | -13 | i | i | i | nt | nt
CC(=O)c1cccc(NC(=O)CSc2nnc(C(C)N(C)C)n2-c2ccc(F)cc2)c1 (stereo not given) | i | 0.2 | 35* | i | i | i | 10 | -4
FC(F)(F)c1cccc(Cn2c3[n+](c4ccc(C(F)(F)F)cc42)CCCCC3)c1 | i | 0.71 | 24* | i | i | i | 24* | 18
Cc1ccc(S(=O)(=O)N2CCC(=O)N(C(COCc3cccc(C(F)(F)F)c3)C(C)C)CC2)cc1 (stereo not given) | i | 1.9 | 18 | i | i | i | nt | nt
O=C(Oc1coc(CSc2ncccn2)cc1=O)c1ccccc1[N+](=O)[O-] | i | 1.7 | -6 | i | i | i | nt | nt
Cc1ccc(NC(=O)c2ccccc2F)cc1S(=O)(=O)N1CCCCCC1 | i | -1.6 | 22* | i | i | i | -10 | 54*
Fc1ccc(COc2ccccc2-c2ccnc3ncnn23)cc1 | i | 0.14 | -12 | i | i | i | nt | nt
COc1cc(NC(=O)CSc2c3c(nc4ccccc24)CCC3)cc(OC)c1OC | i | -0.92 | -8 | i | i | i | nt | nt
CCOC(=O)C1(CCCc2ccccc2)CCN(C2CCSCC2)CC1 | i | -1.8 | 43* | nt | nt | nt | 50* | 33*
Cc1ccc(CN(C)C(=O)c2cc(COc3ccc(F)cc3Cl)on2)o1 | i | -0.94 | 0 | i | i | i | nt | nt
Cc1cc2cc(CCNC(=O)CCc3ccccc3)c(=O)[nH]c2cc1C | i | 0.99 | -5 | i | i | i | nt | nt
N/N=C(/Cc1nc2ccccc2[nH]1)c1ccc([N+](=O)[O-])cc1 | i | -1.7 | 36* | i | i | i | 2 | 21
COc1ccc(Oc2c(Cl)cnn(-c3ccc(C)cc3)c2=O)cc1 | i | -0.03 | 32* | i | i | i | 63* | 1
O=C(CCN(CCO)Cc1ccccc1)Nc1ccc(Br)cc1 | i | -3 | 24* | i | i | i | 24* | 7
CC1CN(S(=O)(=O)c2ccc(C(=O)N3CCc4ccccc43)cc2)CC(C)O1 (stereo not given) | i | nt | nt | nt | nt | nt | nt | nt
SMILES | TMEM16A act | Kir21 block | GPR7 antagonist | ANO1 block | CHT PAM | CHT block | GPR7 antag conf | MCHR1 antagonist
O=C(C/C=N\OCc1ccc([N+](=O)[O-])cc1)Nc1ccc(Cl)cc1 | i | 0.24 | 25* | i | i | i | 31* | 40*
CCC(C)c1ccc(C(C)NC(=S)NC2CCCCC2)cc1 (stereo not given) | i | -2.4 | 46* | 100* | i | i | 19 | 57*
CN1CCC(n2[nH]c(-c3ccccc3)c(Cc3ccccc3)c2=O)CC1 | i | nt | nt | nt | nt | nt | nt | nt
CC(=O)c1ccc(NC(=O)CNC2CCCCC2)cc1 | i | 1.9 | 36* | i | i | i | -2 | -6
O=C(Nc1ccc(C(F)(F)F)cc1)C1=NN(C2CCS(=O)(=O)C2)C(=O)CC1 (stereo not given) | i | nt | nt | nt | nt | nt | nt | nt
Cn1nc(C(=O)NC2CCCCC2)c2c1-c1ccccc1SC2 | i | -0.62 | -15 | i | i | i | nt | nt
Cc1ccc(CN2C3CCCC2CC(NC(=O)c2ccc(C)cc2)C3)cc1 (stereo not given) | i | 0.97 | -12 | i | i | i | nt | nt
CCOC(=O)C(CC(=O)c1ccccc1)CC(=O)c1ccccc1 | i | 0.07 | 8 | i | i | i | nt | nt
CCc1cccc(C)c1NC(=O)Nc1c(Br)cnn1C | nt | 1.9 | -18 | i | i | i | nt | nt
CN(C)CCCN(C(=O)c1ccc2c(c1)OCCO2)c1nc2ccc(Cl)cc2s1 | i | -9.9* | 51* | i | i | i | 61* | 46*
Nc1ccc(NC(=O)NC2CCCCC2)cc1[N+](=O)[O-] | i | -0.02 | 17 | i | i | i | nt | nt
Cc1nnsc1S(=O)c1ccc(Cl)cc1 (stereo not given) | i | 1.3 | -17 | i | i | i | nt | nt
Cc1cc2cc(CNC(=S)Nc3ccc(OC(F)F)cc3)ccc2n1C | i | 0.53 | 50* | i | i | i | -12 | 51*
N#C/C(=C\c1ccc(C#N)cc1)C(=O)c1ccccc1 | i | -1.1 | -1 | i | i | i | nt | nt
c1ccc(CCN(Cc2ccccc2)C2CCN(C3CCCC3)CC2)cc1 | i | -1.5 | -7 | i | i | i | nt | nt

Compound activity: PubChem, several laboratories
